# Measurements published in PMC4336329 (PLoS ONE, 2015).
# Hit rate of the full screen: of about 310,000 compounds, about 14,000 (4.5%) showed an effect of 50% or more. The effect is printed as a negative number. Many of the other results were omitted from the sample, so strong results are more common in it than they were.
# Biological target: human ether-à-go-go-related gene (hERG) potassium channel (human, UniProt Q12809)
# Test: primary screen, population patch clamp on CHO cells stably expressing hERG; higher = less effect of the substance
# 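Note: peak tail current of the secondary pulse compared with the same well before compound.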
# Sequence of human ether-à-go-go-related gene (hERG) potassium channel (Q12809 whole entry, looked up): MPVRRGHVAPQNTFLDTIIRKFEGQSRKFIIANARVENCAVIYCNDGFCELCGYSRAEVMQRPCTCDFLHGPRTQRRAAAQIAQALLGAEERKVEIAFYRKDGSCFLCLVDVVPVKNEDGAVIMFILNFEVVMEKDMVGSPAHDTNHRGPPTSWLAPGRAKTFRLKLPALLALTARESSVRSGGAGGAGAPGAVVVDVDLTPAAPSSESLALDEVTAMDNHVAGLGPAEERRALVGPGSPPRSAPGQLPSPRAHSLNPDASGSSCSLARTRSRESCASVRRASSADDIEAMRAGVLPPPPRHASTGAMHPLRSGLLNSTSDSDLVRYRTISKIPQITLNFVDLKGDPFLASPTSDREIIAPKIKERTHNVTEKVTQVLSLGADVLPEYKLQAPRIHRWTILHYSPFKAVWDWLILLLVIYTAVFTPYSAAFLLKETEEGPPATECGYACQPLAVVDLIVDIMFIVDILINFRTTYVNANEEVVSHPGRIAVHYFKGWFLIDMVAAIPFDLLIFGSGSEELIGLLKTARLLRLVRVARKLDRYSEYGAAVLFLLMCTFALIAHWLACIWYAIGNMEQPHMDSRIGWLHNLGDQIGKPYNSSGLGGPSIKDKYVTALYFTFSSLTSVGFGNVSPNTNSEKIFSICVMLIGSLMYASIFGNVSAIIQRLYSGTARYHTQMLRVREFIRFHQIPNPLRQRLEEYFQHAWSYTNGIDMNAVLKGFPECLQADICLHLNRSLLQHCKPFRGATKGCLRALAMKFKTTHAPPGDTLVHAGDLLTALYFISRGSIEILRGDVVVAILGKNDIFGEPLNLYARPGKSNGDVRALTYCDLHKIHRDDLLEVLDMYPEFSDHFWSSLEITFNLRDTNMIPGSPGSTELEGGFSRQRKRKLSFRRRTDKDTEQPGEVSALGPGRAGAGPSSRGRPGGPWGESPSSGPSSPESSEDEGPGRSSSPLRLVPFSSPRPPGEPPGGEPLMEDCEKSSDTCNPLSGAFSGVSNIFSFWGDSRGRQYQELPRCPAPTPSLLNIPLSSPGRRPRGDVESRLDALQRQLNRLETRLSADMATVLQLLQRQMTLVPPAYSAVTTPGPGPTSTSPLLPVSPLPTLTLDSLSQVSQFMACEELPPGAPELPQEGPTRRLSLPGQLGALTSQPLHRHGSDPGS
row,SMILES,"hERG current change (%, negative = inhibition) at 10uM [%]"
1,CCOC(=O)c1ccc(CSC(=N)N)o1,17.2
2,O=C(O)C(=O)O.O=C(c1ccco1)N1CCN(S(=O)(=O)c2ccc([N+](=O)[O-])cc2)CC1,-39.8
3,COc1ccc(N/C=C2\CCc3ccccc3C2=O)cc1,0.787
4,Cl.O.Oc1ccc2c3c1O[C@H]1c4[nH]c5ccccc5c4C[C@@]4(O)C(C2)N(CC2CC2)CC[C@]314,-55.4
5,O=S(=O)(c1ccc(NC2CCCCC2)cc1)N1CCOCC1,-23.7
6,COc1cccc(CN2CCN(CCCc3ccccc3)C(CCO)C2)c1OC (stereo not drawn),-48.6
7,COc1ccc(OC)c(CCNC(=O)Cn2ccc3cc(S(=O)(=O)N4CCCC4)ccc32)c1,-13.9
8,CCOC(=O)CNC(=O)CSc1nc2cccnc2n1C,7.54
9,CC(=O)N1N=C(c2cccs2)CC1c1ccc(C)o1 (stereo not drawn),7.07
10,NC(=O)c1ccc(NC(=O)COC(=O)C(Cc2ccccc2)NC(=O)c2ccccc2)cc1 (stereo not drawn),-53
11,OC(CNCCNc1ncccc1C(F)(F)F)Cn1ccc2ccccc21 (stereo not drawn),-45.3
12,COc1cc(C(=S)N2CCCC2)ccc1O,18.6
13,OCCN(Cc1ccccc1)Cc1ccc(F)c(F)c1,-14.9
14,COc1cc(/C=N/N=C(N)N)ccc1OCc1ccc(Cl)cc1,-50.5
15,O=C(Nc1ccccc1C(F)(F)F)N1CCN(C(c2ccccc2)c2ccccc2)CC1,15.5
16,CN(C)c1ccc(/C=C/c2cccc[n+]2[O-])cc1,19.7
17,COc1ccc(C(=O)NCCCc2nc3ccccc3n2Cc2ccccc2C)cc1OC,-55.4
18,CCn1cc(C(=O)NCCCN2CCC(C)CC2)c(=O)c2cc(S(=O)(=O)N3CCCC3)ccc21,-7.61
19,COc1cc(NC(=O)CN2CCC(Cc3ccccc3)CC2)c(C)cc1[N+](=O)[O-],6.01
20,COc1c(O)ccc2c1-c1c3c(cc4c1C(C2)N(C)CC4)OCO3 (stereo not drawn),-28.7
21,COC(=O)/C=C1\SC(=Nc2ccccc2)NC1=O,9.64
22,Cc1ccc(-n2nc3c(=O)n(CCCC(=O)N4CCC(C)CC4)nc(C)c3c2C)cc1,-30.1
23,NC(=O)C1(N2CCCCC2)CCN(C(=O)c2ccc(-n3cnnn3)cc2)CC1,-30.6
24,COc1ccc(C(O)P(=O)(OCC(C)C)c2ccc(N(C)C)cc2)c(OC)c1 (stereo not drawn),-3.56

row,SMILES,"hERG current change (%, negative = inhibition) at 10uM [%]"
1,Nc1ccccc1C(=O)N/N=C1/C2CN3CCN(C2)CC1(Cc1ccccc1)C3,-37.8
2,CC1CCN(CCCCOc2ccc(Cl)cc2)CC1.O=C(O)C(=O)O,-71.7
3,C=CCn1c(=O)c(C=Nc2c(OC)cccc2[N+](=O)[O-])c(O)n(CCCC)c1=O,-23.8
4,Cl.OC(CN1CCN(Cc2ccccc2)CC1)c1ccc(F)cc1 (stereo not drawn),-67.9
5,CCc1nn(CC(=O)NCCCN2CCCC2=O)c(=O)c2cc3sccc3n12,-12.3
6,CCc1cc2cc(C(=O)Nc3ccc(F)cc3)sc2s1,3.32
7,Cc1cc(N2CCC(C(=O)NCC3CC3)CC2)nc(-c2ccccc2)n1,-73.1
8,O=C(COC(=O)c1cc([N+](=O)[O-])ccc1N1CCOCC1)NCc1ccc(F)cc1,-53.7
9,CC1CC(C)(C)NC(=S)N1CCC(=O)Nc1ccc2c(c1)OCCO2 (stereo not drawn),18.3
10,Nc1nnnn1CC(=O)N/N=C/C=C/c1ccccc1,16.1
11,CC1(C)CC(NC(=O)COc2ccc3ccccc3c2)CC(C)(C)N1,-12.6
12,Cc1ccc(OCCCCN2CCc3ccccc3C2)c(C)c1.Cl,-34.1
13,CN1CCN(c2nc(Nc3ccc(F)cc3)nc(Nc3ccc(F)cc3)n2)CC1,-60.5
14,CCCOc1ccc(N2CC(C(=O)Nc3ccccc3F)CC2=O)cc1 (stereo not drawn),-3.15
15,Cn1cnnc1SCC(=O)Nc1cccc(S(=O)(=O)N2CCCCCC2)c1,-17.4
16,O=c1[nH]c2ccc(S(=O)(=O)N3CCN(Cc4ccccc4)CC3)cc2[nH]c1=O,-1.75
17,O=C(c1[nH]ncc1-c1cccc(Br)c1)C1CO1 (stereo not drawn),3.39
18,COC(=O)c1cc(S(=O)(=O)N(C)c2ccc(C)c(C)c2)c[nH]1,-20.2
19,CCOC(=O)C1(CCCc2ccccc2)CCN(C(=O)c2cnn(CC)c2)CC1,-64.2
20,N#Cc1ccccc1CSc1nc2ncc(Br)cc2[nH]1,5.22
21,CSc1nc(=S)n(-c2ccc([N+](=O)[O-])cc2)c(C)c1C(C)=O,-68.3
22,CCN(CC)CCCNC(=O)c1cc2c(-c3cccc(OC)c3)nn(C)c2s1,-44.7
23,CCn1c(/C=C/N(C)c2ccccc2)[n+](CC)c2ccc(Cl)cc21.[I-],-16
24,Cc1cc(Nc2cccc(F)c2)n2nc(C)nc2n1,-12.1
